Reference: PubChem BioAssay (NCATS)
A number with no mark means an inactive call. Results filed as inconclusive are left out. Activity calls are given as the source filed them. Unless noted, calls follow the shape of the dose curve; as a rule, active = well fitted curve in either direction with a large enough effect (not every such curve was filed as active); inconclusive = small, poorly fitted or top-dose-only effect, or another doubt; inactive = flat fitted curve, though single readings scatter.

How the values were obtained:
[1] = target: Lysosomal acid glucosylceramidase (Homo sapiens) (UniProt P04062); assay: Glucocerebrosidase-p2 (AID 348; in the data active = potency below about 10 µM; also: potency is read from the fitted curve at half-maximal effect); details: purified GBA, blue fluorogenic substrate, 40 min
Lysosomal acid glucosylceramidase (Homo sapiens), sequence (P04062 whole entry, looked up): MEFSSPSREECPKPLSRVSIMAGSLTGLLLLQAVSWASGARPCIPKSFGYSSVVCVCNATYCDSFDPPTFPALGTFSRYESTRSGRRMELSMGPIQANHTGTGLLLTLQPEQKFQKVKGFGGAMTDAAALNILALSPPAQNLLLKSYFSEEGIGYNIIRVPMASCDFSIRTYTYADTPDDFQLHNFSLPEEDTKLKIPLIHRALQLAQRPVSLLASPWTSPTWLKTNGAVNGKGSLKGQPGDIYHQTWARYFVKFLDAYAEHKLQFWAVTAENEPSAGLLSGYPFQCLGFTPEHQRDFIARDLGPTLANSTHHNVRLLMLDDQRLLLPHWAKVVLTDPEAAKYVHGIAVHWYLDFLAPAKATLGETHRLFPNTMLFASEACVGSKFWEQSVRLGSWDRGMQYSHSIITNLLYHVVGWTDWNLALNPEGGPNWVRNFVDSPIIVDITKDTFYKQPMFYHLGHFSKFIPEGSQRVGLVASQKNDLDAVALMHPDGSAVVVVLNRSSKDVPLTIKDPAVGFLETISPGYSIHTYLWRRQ
How it was run: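 Compounds titrated from 0.6 nM upwards against 0.2 nM enzyme in pH 5.9 citric acid/KH2PO4, taurocholate, tween-20; blue fluorogenic substrate 80 uM, 40 min room temperature, stopped and read Ex 365/Em 440 for AC50.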

[2] = AP1 Signaling Pathway (AID 357); details: ME-180 AP-1-bla reporter, EGF-induced, beta-lactamase ratio, 5 h; at 7.69 µM (top of the series) unless noted;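 also: ME-180 reporter cells stimulated with EGF at its EC50 level; % is scaled to controls: 0 for no effect and ±100 for the full control effect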
How it was run: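 AP-1-bla ME-180 cells, Opti-MEM + 0.5% dialyzed FBS, plated overnight 37 °C. Cpd titration + EC50 EGF, 5 h 37 °C. CCF4 2.5 h RT; ex 405, em 460/530 ratio → %activity, AC50.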

[3] = NFAT Signaling Pathway (AID 444); details: Jurkat NFAT-bla M1, carbachol, beta-lactamase ratio, 5 h; at 7.69 µM (top of the series) unless noted;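 also: carbachol stimulus at about its EC50 of 1 µM final; % is scaled to controls: 0 for no effect and ±100 for the full control effect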
How it was run: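 Jurkat cells carrying an NFAT-driven β-lactamase reporter and co-transfected muscarinic M1 receptor were treated with compound plus carbachol (1 uM final, an EC50 level) for 5 h at 37 °C. CCF4 loading followed for 1 h at RT; 460/530 nm ratio gave %activity.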

[4] = target: Glucocorticoid receptor (Homo sapiens) (UniProt P04150); assay: GR-GFP Redistribution (AID 450;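 active = compounds whose dose series gives a full or clear partial fitted curve of increased nuclear translocation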; also: potency is read from the fitted curve at half-maximal effect); details: U2OS GR-GFP nuclear translocation, laser cytometry, 2 h
Glucocorticoid receptor (Homo sapiens), sequence (P04150 whole entry, looked up, the tested form may be a part): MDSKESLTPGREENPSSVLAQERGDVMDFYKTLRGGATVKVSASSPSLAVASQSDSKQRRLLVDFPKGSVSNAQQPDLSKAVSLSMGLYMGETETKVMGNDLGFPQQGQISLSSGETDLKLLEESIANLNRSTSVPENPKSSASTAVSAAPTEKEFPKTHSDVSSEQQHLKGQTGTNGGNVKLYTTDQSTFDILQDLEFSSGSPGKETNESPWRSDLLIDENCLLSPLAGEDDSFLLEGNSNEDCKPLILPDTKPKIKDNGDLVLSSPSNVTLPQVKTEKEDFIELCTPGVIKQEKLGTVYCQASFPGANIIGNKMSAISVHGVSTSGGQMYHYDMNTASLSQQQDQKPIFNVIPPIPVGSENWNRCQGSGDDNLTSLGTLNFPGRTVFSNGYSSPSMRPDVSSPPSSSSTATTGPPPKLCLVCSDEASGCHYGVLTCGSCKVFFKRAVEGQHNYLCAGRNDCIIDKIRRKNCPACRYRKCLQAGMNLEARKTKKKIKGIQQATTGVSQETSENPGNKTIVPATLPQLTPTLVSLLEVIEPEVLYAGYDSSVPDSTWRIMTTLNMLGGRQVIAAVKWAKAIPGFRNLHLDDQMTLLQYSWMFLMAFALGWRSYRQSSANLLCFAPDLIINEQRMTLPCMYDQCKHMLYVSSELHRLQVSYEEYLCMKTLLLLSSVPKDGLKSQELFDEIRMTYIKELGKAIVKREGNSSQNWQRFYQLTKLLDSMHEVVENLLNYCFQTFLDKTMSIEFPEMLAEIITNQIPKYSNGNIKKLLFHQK

[5] = target: Glucocorticoid receptor (Homo sapiens) (UniProt P04150); assay: GR-EFC Redistribution (AID 451; calls by dose curve; also: potency is read from the fitted curve at half-maximal effect); details: CHO-K1 GR-EFC translocation, beta-gal luminescence, 2 h
How it was run: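 CHO-K1 cells stably expressing nuclear-localized β-gal enzyme acceptor and GR fused C-terminally to the enzyme donor fragment; ligand-driven nuclear translocation restores β-gal by complementation. Compounds titrated up to 46 uM final, 2 h at 37 °C; luminescence read.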

[6] = target: Mitogen-activated protein kinase 10 (Mus musculus) (UniProt Q61831); assay: JNK3 AlphaScreen Assay (AID 530); details: JNK3 lysate, c-Jun phosphorylation; series mostly up to 11.4 µM;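 also: kinase came from lysate of stimulated human HepG2 cells; signal reports phosphorylation of biotinylated GST-cJun 1-79 at Ser73 with 10 µM ATP; % is scaled to controls: 0 for no effect and ±100 for the full control effect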
How it was run: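 Inhibitors reduce antibody binding to phosphorylated biotin-cJun, lowering AlphaScreen luminescence. Lysates from HepG2 cells pre-activated by IL-1beta plus TNF-alpha supplied JNK3; compounds were titrated.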

[7] = target: 3',5'-cyclic-AMP phosphodiesterase 4B (Homo sapiens) (UniProt Q07343); assay: qHTS Assay for Inhibitors of PDE-IV (AID 607; active = well fitted activation curve with a large enough effect in the main read-out, with a control signal flat, not every such curve was filed as active; also: % of control where 0% means no effect); details: HEK293 ACTOne CNG channel cells, membrane potential fluorescence; series mostly up to 22.9 µM
3',5'-cyclic-AMP phosphodiesterase 4B (Homo sapiens), sequence (Q07343 whole entry, looked up): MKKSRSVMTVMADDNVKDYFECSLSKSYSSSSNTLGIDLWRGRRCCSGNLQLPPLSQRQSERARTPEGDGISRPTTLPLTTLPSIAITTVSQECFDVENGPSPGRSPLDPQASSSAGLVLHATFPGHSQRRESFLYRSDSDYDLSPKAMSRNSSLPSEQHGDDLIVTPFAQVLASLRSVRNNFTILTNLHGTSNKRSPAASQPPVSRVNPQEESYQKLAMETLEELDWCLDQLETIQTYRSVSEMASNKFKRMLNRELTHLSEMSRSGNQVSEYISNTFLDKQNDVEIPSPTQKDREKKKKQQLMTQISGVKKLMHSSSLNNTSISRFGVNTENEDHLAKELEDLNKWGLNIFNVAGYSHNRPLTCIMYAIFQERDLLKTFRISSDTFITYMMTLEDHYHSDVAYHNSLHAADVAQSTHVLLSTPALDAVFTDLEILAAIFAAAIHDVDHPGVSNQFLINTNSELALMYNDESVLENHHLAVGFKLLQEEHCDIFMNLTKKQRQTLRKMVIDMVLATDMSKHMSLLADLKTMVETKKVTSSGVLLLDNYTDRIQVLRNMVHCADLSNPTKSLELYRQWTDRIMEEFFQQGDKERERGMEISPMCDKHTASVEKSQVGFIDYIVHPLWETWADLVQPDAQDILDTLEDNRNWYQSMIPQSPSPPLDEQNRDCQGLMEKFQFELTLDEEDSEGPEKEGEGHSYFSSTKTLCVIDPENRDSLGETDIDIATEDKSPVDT
How it was run: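 The readout is membrane depolarisation from a cAMP-sensing CNG channel, detected with a potential dye at ex 535/em 590. Cells were HEK293-derived (endogenous PDE-IV) at 1000 cells/well, titrated up to 22.9 uM final.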

[8] = target: Cytochrome P450 2C9 (Homo sapiens) (UniProt P11712); assay: qHTS Assay for Inhibitors and Substrates of Cytochrome P450 2C9 (AID 883; active = well fitted inhibition curve with a large enough effect; also: % is scaled to controls: 0 for no effect and ±100 for the full control effect; nearly all actives have a fitted effect of over 60% in size); details: recombinant CYP2C9, luciferin-H luminescence, 60 min; series mostly up to 11.4 µM
Cytochrome P450 2C9 (Homo sapiens), sequence (P11712 whole entry, looked up): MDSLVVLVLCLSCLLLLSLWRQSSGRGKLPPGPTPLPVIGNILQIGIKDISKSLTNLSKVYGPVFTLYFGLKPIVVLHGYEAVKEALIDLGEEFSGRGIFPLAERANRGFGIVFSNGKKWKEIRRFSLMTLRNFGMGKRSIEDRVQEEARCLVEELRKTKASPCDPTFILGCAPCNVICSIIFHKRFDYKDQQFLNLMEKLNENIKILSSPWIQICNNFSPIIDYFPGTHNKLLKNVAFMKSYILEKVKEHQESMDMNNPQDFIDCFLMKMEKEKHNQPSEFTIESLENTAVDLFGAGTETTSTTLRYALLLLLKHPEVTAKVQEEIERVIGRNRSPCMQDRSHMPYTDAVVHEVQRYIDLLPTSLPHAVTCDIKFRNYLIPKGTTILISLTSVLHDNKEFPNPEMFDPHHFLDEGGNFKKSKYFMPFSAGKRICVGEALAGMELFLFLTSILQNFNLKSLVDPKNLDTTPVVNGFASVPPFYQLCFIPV
How it was run: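 A luminogenic readout tracked human CYP2C9 (10nM) converting deoxyluciferin (100uM, at KM) in 25mM KPO4 during 60 min at 37C with regenerated NADPH. Values normalized to 57uM sulphaphenazole as complete inhibition.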

[9] = target: Cytochrome P450 3A4 (Homo sapiens) (UniProt P08684); assay: qHTS Assay for Inhibitors and Substrates of Cytochrome P450 3A4 (AID 884; active = well fitted inhibition curve with a large enough effect; also: % is scaled to controls: 0 for no effect and ±100 for the full control effect; nearly all actives have a fitted effect of over 50% in size); details: recombinant CYP3A4, Luciferin-PPXE luminescence; series mostly up to 57.1 µM
Cytochrome P450 3A4 (Homo sapiens), sequence (P08684 whole entry, looked up): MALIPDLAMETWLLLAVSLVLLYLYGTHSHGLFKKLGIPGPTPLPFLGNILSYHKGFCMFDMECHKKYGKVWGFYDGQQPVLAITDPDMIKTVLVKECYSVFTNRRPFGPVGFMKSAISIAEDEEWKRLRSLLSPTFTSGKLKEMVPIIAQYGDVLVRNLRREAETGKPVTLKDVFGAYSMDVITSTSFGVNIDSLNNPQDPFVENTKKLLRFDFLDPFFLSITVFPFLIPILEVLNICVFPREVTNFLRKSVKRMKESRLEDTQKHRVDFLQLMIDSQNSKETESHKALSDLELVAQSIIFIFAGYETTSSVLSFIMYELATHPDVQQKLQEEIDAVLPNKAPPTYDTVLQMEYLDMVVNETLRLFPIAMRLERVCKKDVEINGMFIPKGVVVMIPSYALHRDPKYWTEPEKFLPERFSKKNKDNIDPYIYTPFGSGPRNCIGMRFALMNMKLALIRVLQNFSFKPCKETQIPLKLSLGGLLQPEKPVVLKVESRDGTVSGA
How it was run: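 20 nM human CYP3A4 with 25 uM Luciferin-PPXE (at KM) in 200 mM KPO4, preincubated 10 min with compound; NADPH regeneration started a 60 min RT reaction. Luciferin detected by luminescence, normalized to 57 uM ketoconazole as full inhibition.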

[10] = Stat Signaling Pathway (AID 446); details: ME-180 SIE beta-lactamase reporter, IL-6 stimulated, 5 h; at 7.69 µM (top of the series) unless noted;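 also: ME-180 cervical cancer cells given 40 pM IL-6 alongside compound; SIE-controlled beta-lactamase reporter measured as 460/530 nm FRET emission ratio; % is scaled to controls: 0 for no effect and ±100 for the full control effect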
How it was run: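 Screening format detects activators and inhibitors alike: ME-180 SIE-bla cells stimulated at 40 pM IL-6 for 5 hrs with compound, then dual-emission beta-lactamase read at 405 nm excitation.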

| SMILES | Potency [1] [µM] | activity change, negative = inhibition [2] [%] | activity change, negative = inhibition [3] [%] | Potency [4] | Potency [5] [µM] | Potency [6] | Potency [7] | Potency [8] | activity change, negative = inhibition [9] | activity, negative = inhibition [10] [%] |
| --- | --- | --- | --- | --- | --- | --- | --- | --- | --- | --- |
| C[C@H]1CCCC=CC2C[C@H](OC(=O)CN(C)C)C[C@@H]2[C@@H](O)/C=C\C(=O)O1 (stereo partly drawn) | > 11.4 | -7.78 | 29.7 | > 46 µM | > 9.22 | inactive | inactive | inactive | 229% [at 11.4 µM] |  |
| Clc1ccc(/C=C\c2nc(Cl)c(-c3ccc(Cl)cc3)c(Cl)n2)cc1 | > 11.4 | -5.65 |  | > 46 µM | > 9.22 | inactive | inactive |  |  | -0.809 |
| COc1ccc(-n2c(=O)c(-c3cccs3)nc3cnc(Oc4ccccc4)nc32)cc1 | > 11.4 | -6.68 | -26.9 | > 9.22 µM |  | inactive | inactive |  |  |  |
| O=C1c2ccccc2C(=O)c2c(NC(=O)c3ccc4c5c(ncnc35)-c3ccccc3C4=O)cccc21 | > 11.4 | 5.12 |  | > 46 µM | > 9.22 | inactive | inactive |  |  | 0.00925 |
| CNc1ncnc(Sc2nc(N)nc3nc[nH]c23)c1[N+](=O)[O-] | > 11.4 | -9.31 |  | > 46 µM | > 9.22 | inactive | inactive |  |  | 21.1 |
| O=C(O)C[C@H](Nc1ccccc1)C(=O)O | > 11.4 | 0.63 | 19.5 | > 46 µM | > 9.22 | inactive | inactive |  |  |  |
| NC(Cc1ccccc1)(C(=O)O)C(=O)O | > 11.4 | 4.48 |  | > 46 µM | > 9.22 | inactive | inactive |  |  | -6.13 |
| C[C@@]12C[C@H](O)[C@@H]3[C@H](CCC4=CC(=O)CC[C@]43C)[C@H]1CC[C@@H]2c1csc(-c2ccccc2)n1 | > 11.4 | -1.5 |  | > 46 µM | > 9.22 | inactive | inactive |  |  | -6.13 |
| O=C(O)c1cc(-c2ccc(-c3ccccc3)cc2)nc2cc3ccccc3cc12 | > 11.4 | -7.09 |  | > 46 µM | > 9.22 | inactive | inactive |  |  | -0.262 |
| O=C(O)c1cncc(C(=O)O)c1 | > 11.4 | 1.97 |  | > 46 µM | > 9.22 | inactive | inactive |  |  | 6.17 |
| O=C(O)c1ccc(N[C@H](c2ccccc2)c2ccc3cccnc3c2O)cc1 | > 11.4 | -0.822 |  | > 46 µM | > 9.22 | inactive | inactive |  |  | -17 |
| O=C(O)[C@H]1CCCC[C@@H]1c1c2ccc(=O)c(O)c-2oc2c(O)c(O)ccc12 | > 11.4 | -17.7 | 0.0388 | > 46 µM | > 9.22 |  | inactive |  |  |  |
| COc1ccc(C[C@H](O)CN2CCOCC2)cc1 | > 11.4 | -3.04 |  | > 46 µM | > 9.22 | inactive | inactive |  |  | 9.2 |
| CN1CCC[C@H](C(=O)OCC(=O)[C@]2(O)CC[C@@H]3[C@H]4CCC5=CC(=O)CC[C@@]5(C)[C@H]4[C@@H](O)C[C@]32C)C1 | > 11.4 | 11 |  | 0.135 µM (active) | > 9.22 | inactive | inactive |  |  | -2.61 |
